From PubChem BioAssay AID1628 (Sanford-Burnham Center for Chemical Genomics, 2009)
The whole screen tested about 190,000 compounds, of which about 930 (0.49%) were called active. The list shows a part of the results. Potency and affinity values are given separately. A number with no mark means an inactive call.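 How the source made its calls: active means z-score of insulin promoter reporter brightness in nuclei below -3 at 5 µM, with at least 500 cells counted; inconclusive means wells with under 500 cells, flagged as toxic or sparse; inactive means the rest.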

Experiment: insulin promoter down-regulators in MIN6 cells, imaging, high-content screening, mouse beta cells (AID 1628)
Details: MIN6 insulin promoter GFP reporter, at 5 µM, stronger effect = lower value

Row | Structure (SMILES) | z-score
1 | CCOc1cc(/C=N/NC(N)=O)cc(Br)c1OCc1ccccc1F | -5.46 (active)
2 | CC(C)Cn1c(=O)c2c(nc3n2CCCN3CCc2ccccc2)n(C)c1=O | -4.13 (active)
3 | N=c1oc2c3c4c(cc2cc1C(=O)Nc1ccccc1)CCCN4CCC3 | 18
4 | CCOCCCNc1nc2c(C)cccn2c(=O)c1/C=C1\SC(=S)N(C(C)CC)C1=O (stereo unspecified) | 17.6
5 | CSc1nsc(/C=C/Nc2ccc(C)cc2)c1C#N | 3.5
6 | O=[N+]([O-])c1ccc2c(c1)C(N1CCOCC1)/C(=C/COc1ccc3ccccc3c1Br)O2 (stereo unspecified) | -5.36 (active)
7 | O=c1oc2ccccc2c(NCc2cccc(F)c2)c1[N+](=O)[O-] | 1.25
8 | Cc1ccc(-c2cn3cccnc3n2)cc1 | 2.84
9 | O=C(Nc1nnc(-c2ccccc2)o1)Nc1ccccc1Cl | 3.77
10 | Cc1nc2c(oc3ccccc32)c(=O)o1 | 4.23
11 | Cn1c(SCC(=O)NC2CCCCCC2)nnc1-c1cccs1 | 2.42
12 | O=C(NCc1cccs1)c1ccc(N2CCCCC2)nc1 | 3.41
13 | COc1cc2c3nnc(-c4ccc(F)cc4)c-3cn(Cc3ccc(F)cc3)c2cc1OC | 6.06
14 | N#C/C(=C\c1ccc(N2CCCCC2)o1)C(N)=O | 7.37
15 | Cc1ccc(C)c(NC(=O)C(C)CC2COCCO2)c1 (stereo unspecified) | 3.45
16 | Cc1ccc(S(=O)(=O)c2cccc(S(=O)(=O)N3CCCC3)c2)cc1S(=O)(=O)N1CCCC1 | 3.05
17 | O=C(Nc1cccnc1)c1ccc(S(=O)(=O)c2ccc(Cl)cc2)cc1 | 1.01
18 | Cc1ccccc1N1C(=O)CC(c2c[nH]c3ccccc23)C1=O (stereo unspecified) | 3.5
19 | c1ccc2c(c1)[nH]c1c(NCC3CCCO3)ncnc12 (stereo unspecified) | -3.45 (active)
20 | CCC(/C=C1\Sc2ccc(OC)cc2N1CC)=C\c1sc2ccc(OC)cc2[n+]1CCCS(=O)(=O)[O-] | -3.29 (active)
21 | O=C(c1ccco1)N(Cc1ccccc1)c1cccc([N+](=O)[O-])c1 | 2.28
22 | N#C/C(=C\c1cc([N+](=O)[O-])c(N2CCCCC2)cc1N1CCCCC1)c1nn(-c2ccccc2)c(N)c1C#N | -3.55 (active)
23 | CC(=O)Oc1ccc2c(c1)Oc1cc(OC(C)=O)ccc1C21OC(=O)c2ccccc21 | 15.3
24 | CC(NC(=O)/C(C#N)=C1\N=C(NC(=O)c2ccco2)c2ccccc21)c1ccccc1 (stereo unspecified) | 3.68

Row | Structure (SMILES) | z-score
25 | C=CCSc1nnc(C)c(/C=C/Nc2ccc(Cl)cc2)n1 | 5.19
26 | N#Cc1c(C(F)(F)F)cc(-c2ccccc2)nc1SCc1nc(N)nc(N2CCOCC2)n1 | 15.4
27 | Cc1ccc2c(c1)C(c1ccccc1)N(C(=O)c1cc3ccccc3oc1=O)CC(=O)N2 (stereo unspecified) | -4.42 (active)
28 | O=C(NCc1cccnc1)c1cnn2ccccc12 | -7.96 (active)
29 | COC(=O)c1[nH]c2ccc(F)cc2c1NC(=O)CCN1CCN(Cc2ccc3c(c2)OCO3)CC1 | -3.4 (active)
30 | C=CCn1c(SCc2c(C)noc2C)nc2sc3c(c2c1=O)CCCCC3 | -4.19 (active)
31 | C=CCNC(=S)NNC(=O)c1ccc(OCCCC)cc1 | 0.58
32 | COc1ccc(Nc2c(-c3ccco3)nc3ccc(C)cn23)cc1 | 5.18
33 | COC(=O)CCC(NC(=O)c1cc(C)oc1C)C(=O)OC (stereo unspecified) | 0.79
34 | COc1cccc(NC(=O)N2CCCC2C(=O)NC(C)C)c1 (stereo unspecified) | -5.72 (active)
35 | CCN1CCN(c2cc(C)c3cc(NC(=O)Cc4ccccc4OC)ccc3n2)CC1 | -4.89 (active)
36 | COc1ccc(C(=S)N2CCCC2)cc1 | 0.82
37 | COc1cccc(-c2nn(C)c3sc(C(=O)N4CCN(c5ccccn5)CC4)cc23)c1 | -10.4 (active)
38 | C=CCSc1nnc(NC(=O)c2cccc(S(=O)(=O)N3CCOCC3)c2)s1 | 3.22
39 | NC1=NC[C@@H](Cc2ccc(O)cc2)N1CCCCC1CCCCC1 | -1.05
40 | CN1/C(=C\C(=O)C[n+]2ccc3ccccc3c2)C(C)(C)c2ccccc21 | -4.73 (active)
41 | COC(=O)c1ccc(NC(=O)Nc2ccc(F)cc2)cc1 | -3.46 (active)
42 | COC(=O)c1sc2nc(-c3ccccc3)nc(N3CCN(C)CC3)c2c1C | -4.28 (active)
43 | N#C/C(=C\C1=C(N2CCOCC2)C(=C\c2ccc(Cl)cc2)/CC1)C(=O)Nc1ccccc1F | 3.27
44 | Cc1cc(C)nc(SCc2ccc(C(=O)N/N=C/c3cccc(O)c3O)cc2)n1 | -3.45 (active)
45 | Cc1noc(C)c1COC(=O)c1ccc(S(=O)(=O)NCc2ccco2)cc1 | -4.22 (active)
46 | CCS(=O)(=O)N1Cc2ccccc2CC1C(=O)OCC(=O)Nc1ccc(C)cc1 (stereo unspecified) | 5.05
47 | N#Cc1ccc(-c2ccc(Cl)cc2)nc1SCC(=O)c1cccc(Cl)c1 | 6.91
48 | COc1ccc(CCNc2ncnc3cc(OC)c(OC)cc23)cc1OC | -3.22 (active)

Row | Structure (SMILES) | z-score
49 | COc1ccc(N=c2oc3cc(O)ccc3cc2C(=O)Nc2ccccn2)cc1OC | -3.17 (active)
50 | NCCc1nnc(SCc2ccccc2F)o1 | 1.04
51 | CCCNC(=O)Cc1cc(=O)[nH]c(=O)[nH]1 | -3.04 (active)
52 | CC(C)CCN(C(=S)Nc1cccc(F)c1)C(C)c1cccs1 (stereo unspecified) | 4.77
53 | CCCC1C2CN(C(C)C)CC=C2C(C#N)=C(N)C1(C#N)C#N (stereo unspecified) | 16.1
54 | C=CCNC(=O)C1CCN(S(=O)(=O)c2ccc(Br)cc2)CC1 | 3.14
55 | CC1CN(Cc2cc(=O)[nH]c(C3CC3)n2)CC(C)O1 (stereo unspecified) | -3.69 (active)
56 | COc1ccc(-c2nnn(CC(=O)N(CCO)C(C(=O)NC3CCCC3)c3ccc(F)cc3)n2)cc1 (stereo unspecified) | 3.28
57 | Cc1n[nH]c(C)c1S(=O)(=O)N1CCCC(C(=O)N2CCN(c3ccc(Cl)cc3)CC2)C1 (stereo unspecified) | -3.2 (active)
58 | O=C1/C(=C/c2c[nH]c3ccccc23)CCC/C1=C\c1c[nH]c2ccccc12 | 4.59
59 | CCOc1ccccc1NC(=O)C1CCN(S(=O)(=O)c2ccc(OC)c(OC)c2)CC1 | 0.9
60 | Cc1cccc(C2C3=C(Nc4[nH]n(-c5ccccc5)c(=O)c42)c2ccccc2C3=O)c1 (stereo unspecified) | -4.1 (active)
61 | COCCNC(=O)c1ccc2ccccc2n1 | 1.76
62 | COc1ccc(C2CC(=O)N(CCCN(C)CCc3ccc(OC)c(OC)c3)C2)cc1 (stereo unspecified) | 1.63
63 | CC(=O)NC(c1ccc(Cl)cc1)c1c(O)ccc2ccc(O)cc12 (stereo unspecified) | 10.6
64 | CCN(C(=O)CSc1nc2cc(C(=O)OC)ccc2c(=O)n1Cc1ccco1)c1cccc(C)c1 | 4.54
65 | C=CCN1C(=O)/C(=C\C=C2\N(C)c3ccccc3C2(C)C)SC1=S | 15.4
66 | O=C(CCn1cccc1)Nc1ccc(OC(F)(F)F)cc1 | 2.14
67 | COc1ccc(-c2cc(C(F)(F)F)nc(SCC(=O)NCCN3CCOCC3)n2)cc1OC | 0.28
68 | CCCCN1C(=O)/C(=C/C=C2\N(C)c3ccccc3C2(C)C)SC1=S | 10.9
69 | CCOC(=O)/C(=C/C=C1\Sc2cc(OCC)c(OCC)cc2N1CC)C(C)=O | 16.2
70 | Nc1ncnc2c1ncn2CCOc1ccccc1 | -4.5 (active)
71 | CCCN1C(=O)/C(=C/c2c(NCCCOC(C)C)nc3c(C)cccn3c2=O)SC1=S | 11.2
72 | CC1(C)Cc2c(C#N)c(SCC(=O)c3ccccc3)nc(N3CCOCC3)c2CO1 | -3.99 (active)

Row | Structure (SMILES) | z-score
73 | COc1ccccc1NC(=O)CSc1nc2c(sc3ccccc32)c(=O)n1CCN(C)C | 2.23
74 | CC1=CN2C(=N)/C(=C/c3ccc([N+](=O)[O-])o3)C(=O)N=C2S1 | 8.52
75 | CC(C)N1CC=C2C(C#N)=C(N)C(C#N)(C#N)C(c3ccccc3)C2C1 (stereo unspecified) | 5.63
76 | COc1cc(C)c(CNc2ccc(OC)c(OC)c2)cc1C | -4.27 (active)
77 | Cc1ccc(Cn2c(=N)n(CC(O)c3ccco3)c3ccccc32)cc1 (stereo unspecified) | -11.4 (active)
78 | CCN(CC)c1ccc2cc(C#N)c(=O)oc2c1 | 4.24
79 | CCN(C(=S)NCCOC)c1cccc2ccccc12 | -3.13 (active)
80 | O=S(=O)(c1ccc2oc3ccc(S(=O)(=O)N4CCCCC4)cc3c2c1)N1CCCCC1 | -3.18 (active)
81 | COC(=O)c1cc(Nc2cc(C)c3ccc(O)cc3n2)cc(C(=O)OC)c1 | -3.19 (active)
82 | C=CCn1c(SCC(=O)Nc2cc3oc4ccccc4c3cc2OC)nnc1-c1cnccn1 | -3.06 (active)
83 | CCN(CC)CCCOC(=O)C(c1ccccc1)c1ccccc1 | 0.01
84 | CCOC(=O)N1CCN(S(=O)(=O)c2ccc3c(c2)oc(=O)n3C)CC1 | 3.1
85 | O=c1cc(-c2ccc(O)cc2)oc2ccccc12 | -0.5
86 | COCCN(CCOC)Cc1c(C)[nH]c2c(C)c(C)ccc2c1=O | 0.72
87 | Cc1cc(=O)oc2cc(OC(=O)c3ccccc3)ccc12 | -0.09
88 | CCOC(=O)Cc1csc(SCC(=O)Nc2cccc(C#N)c2)n1 | 1.27
89 | CCCCCOC(=O)C1=C(C)Nc2nnnn2C1c1ccc(OC)c(OC)c1OC (stereo unspecified) | 3.26
90 | Cc1cccc(OCC2=N/C(=C\N(C)C)C(=O)O2)c1 | 2.11
91 | C/C(=N\NC(=O)c1cc(-c2ccccn2)nc2ccccc12)c1cccc([N+](=O)[O-])c1 | 4.2
92 | COc1cccc(-c2cc(C(=O)Nc3ccc4c(c3)OCCO4)c3ccccc3n2)c1 | -4.93 (active)
93 | CCCN(CCC)S(=O)(=O)c1ccc(C(=O)Nc2nnc(-c3cc(OC)cc(OC)c3)o2)cc1 | -4.56 (active)
94 | Cc1noc(C)c1S(=O)(=O)N1CCC(C(=O)N2CCN(C3CCCC3)CC2)CC1 | 3.05
95 | COC(=O)c1ccnc(SCC(=O)c2ccccc2)c1 | -3.59 (active)
96 | CC(=O)Cc1cc(O)c2ccccc2c1OC(=O)c1ccc(Br)cc1 | 8.75
